From PubChem BioAssay (EPA / NIEHS)
Records with an inconclusive call do not appear. The source made the active and inactive calls. How the source made its calls, unless noted: active means hit-call score of the fitted dose curve at least 0.9, where 1 is the maximum; inconclusive means response in the unintended direction; inactive means score below 0.9.

Assays:
[1] = CEETOX_H295R_MTT_cell_viability: Viability Assessment in the CeeTox HT-H295R MTT Assay (AID 2283718; active means hit-call score of the fitted dose curve at least 0.9, where 1 is the maximum; inactive means score below 0.9;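 on AC50: curve fitted both ways so AC50 may mark viability loss or gain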)
In short: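 H295R cells prestimulated 48 h with 10 uM forskolin, then exposed 48 h to test chemical (0.1% DMSO final). Viability by MTT (0.5 mg/ml, 4 h, 37 C), absorbance 570/650 nm; percent change versus DMSO, bidirectional fit.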

[2] = Tanguay_ZF_120hpf_ActivityScore_legacy: (Legacy) Oregon State University Tanguay Lab 120 Hour Post-fertilization zebrafish Assay Score for Activity (AID 2283742);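 on AC50: dechorionated Tropical 5D wild-type zebrafish embryos held singly per well; static exposure from 6 hpf until 120 hpf at 28 °C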
In short: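 In this whole-embryo screen, dechorionated zebrafish were exposed from 6 hpf until 120 hpf at 28C under a 0.64% DMSO vehicle. Developmental malformations and death were recorded by brightfield microscopy as binary endpoints.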

[3] = target: Luciferin 4-monooxygenase (Photinus pyralis) (UniProt P08659); assay: CCTE_Simmons_QuantiLum_inhib_2: CCTE's Firefly Luciferase Inhibition Assay, Simmons Lab (AID 2283767)
In short: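 Eight test concentrations, 5 nM up to 87.5 uM final, preincubated 30min at 37C in the dark with purified luciferase (0.5% DMSO final). Detection reagent (150uM D-luciferin, 147uM dATP, 75uM CoA, pH 7.8) injected per well before kinetic luminescence read; three replicates.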

[4] = system: Thyroperoxidase (TPO), gene 445522; assay: CCTE_Simmons_GUA_TPO: CCTE's Guaiacol Assay for Thyroperoxidase (TPO) Inhibition, Simmons Lab (AID 2283750)
In short: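 Porcine thyroid microsomes (25 ug) in 200mM potassium phosphate, preincubated 30 s at 37C with compound (8 concentrations, 5 nM–87.5 uM) and 35mM guaiacol; 1mM H2O2 starts reaction. Absorbance change at 450nm over first 80 s; loss of signal versus DMSO, three replicates.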

[5] = system: chicken Androgen Receptor (AR), gene 422165; assay: ATG_chAR_XSP1: Attagene TRANS-FACTORIAL Multi-Species (XSP1) HepG2 Assay for chicken Androgen Receptor (AR) (AID 2283768)
In short: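 Reporter mRNA read by RT-PCR with fluorescent labelling and capillary electrophoresis 24 h after chemical dosing of transiently transfected HepG2 cells. Chicken AR-Gal4 chimera, partially stimulated with 3 nM 6-alpha-fluorotestosterone; activity fitted upward relative to DMSO.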

[6] = system: zebrafish Androgen Receptor (AR), gene 100005148; assay: ATG_zfAR_XSP1: Attagene TRANS-FACTORIAL Multi-Species (XSP1) HepG2 Assay for zebrafish Androgen Receptor (AR) (AID 2283771)
In short: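 Gain-of-signal versus DMSO was measured as reporter transcripts quantified by RT-PCR, fluorescent labelling and capillary electrophoresis after 24 h chemical exposure. The cells were HepG2 expressing a chimeric zebrafish AR-GAL4, co-stimulated with 3 nM 6-alpha-fluorotestosterone.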

[7] = target: zebrafish Estrogen Receptor (ESR1), esr1 (gene 259252) (UniProt P57717); assay: ATG_zfER1_XSP1: Attagene TRANS-FACTORIAL Multi-Species (XSP1) HepG2 Assay for zebrafish Estrogen Receptor (ESR1) (AID 2283772)
In short: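 HepG2 cells were transiently transfected with multiplexed GAL4-UAS reporter units driven by chimeric NR-GAL4 proteins, dosed for 24 h with 3 nM 6-alpha-fluorotestosterone present, and reporter mRNA quantified by RT-PCR and capillary electrophoresis versus DMSO.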

[8] = system: zebrafish Estrogen Receptor (ESR2B), gene 317733; assay: ATG_zfER2b_XSP1: Attagene TRANS-FACTORIAL Multi-Species (XSP1) HepG2 Assay for zebrafish Estrogen Receptor (ESR2B) (AID 2283773)
In short: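 Human hepatoma HepG2, transiently transfected with multi-reporter units; exogenous zebrafish ESR2B-Gal4 activity measured. Exposure 24 h alongside 3 nM 6-alpha-fluorotestosterone to partly stimulate AR.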

[9] = system: frog Estrogen Receptor (ESR2), gene 100174814; assay: ATG_frER2_XSP1: Attagene TRANS-FACTORIAL Multi-Species (XSP1) HepG2 Assay for frog Estrogen Receptor (ESR2) (AID 2283774)
In short: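 Multiplexed TRANS-format reporter assay in human hepatoma HepG2: chimeric nuclear receptor-Gal4 activity reported as mRNA induction at 24 h, detected by fluorescent RT-PCR products on capillary electrophoresis and fitted upward from DMSO baseline.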

[10] = STM_H9_OrnithineISnorm_perc: Stemina devTOX quickPredict H9 human embryonic stem cell (hESC)-based Assay for Ornithine (ORN) Metabolite Biomarker, Normalized (AID 2283712; active means hit-call score of the fitted dose curve at least 0.9, where 1 is the maximum; inactive means score below 0.9;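 further: ornithine released into spent medium during last day measured by mass spectrometry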)
In short: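 Ornithine in spent medium from the last 24 h of a 72 h exposure, deproteinised and quantified by UPLC-HRMS against an isotope-labelled internal standard, expressed relative to 0.1% DMSO. Pluripotent H9 cells; compound refreshed every 24 h.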

[11] = STM_H9_CystineISnorm_perc: Stemina devTOX quickPredict H9 human embryonic stem cell (hESC)-based Assay for Cystine (CYSS) Metabolite Biomarker, Normalized (AID 2283713; active means hit-call score of the fitted dose curve at least 0.9, where 1 is the maximum; inactive means score below 0.9)
In short: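 Cystine in spent media from the last 24 h of a 72 h H9 hESC exposure (daily re-dosing), measured by UPLC-HRMS. Values normalized to isotopic internal standard, then to 0.1% DMSO; viability via CellTiter-Fluor.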

[12] = STM_H9_OrnCyssISnorm_ratio: Stemina devTOX quickPredict H9 human embryonic stem cell (hESC)-based Assay for Ornithine (ORN):Cystine (CYSS) Ratio (AID 2283714)
In short: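 H9 hESC, 72h, q24h re-dose; last-day media → acetonitrile deproteinization → UPLC-HRMS. ORN:CYSS ratio from isotope-normalized EIC areas, vs 0.1% DMSO; MTX references on each plate.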

zebrafish Estrogen Receptor (ESR1), esr1 (gene 259252), sequence (P57717 whole entry, looked up, the tested form may be a part): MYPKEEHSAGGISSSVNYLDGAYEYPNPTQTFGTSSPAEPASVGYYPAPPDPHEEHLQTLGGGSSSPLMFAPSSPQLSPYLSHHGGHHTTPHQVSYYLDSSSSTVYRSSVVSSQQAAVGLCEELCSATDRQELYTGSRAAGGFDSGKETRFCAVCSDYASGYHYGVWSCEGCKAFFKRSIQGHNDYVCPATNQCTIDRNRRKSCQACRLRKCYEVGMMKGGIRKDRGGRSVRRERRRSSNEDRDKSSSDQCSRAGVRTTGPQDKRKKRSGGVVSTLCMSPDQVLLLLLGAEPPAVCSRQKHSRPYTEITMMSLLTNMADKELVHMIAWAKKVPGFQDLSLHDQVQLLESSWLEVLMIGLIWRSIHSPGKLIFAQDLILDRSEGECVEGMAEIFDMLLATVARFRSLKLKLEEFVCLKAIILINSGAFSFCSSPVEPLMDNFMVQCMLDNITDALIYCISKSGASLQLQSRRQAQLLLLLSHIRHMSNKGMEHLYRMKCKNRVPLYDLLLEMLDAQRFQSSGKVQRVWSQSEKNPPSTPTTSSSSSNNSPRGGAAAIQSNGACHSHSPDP
Luciferin 4-monooxygenase (Photinus pyralis), sequence (P08659 whole entry, looked up): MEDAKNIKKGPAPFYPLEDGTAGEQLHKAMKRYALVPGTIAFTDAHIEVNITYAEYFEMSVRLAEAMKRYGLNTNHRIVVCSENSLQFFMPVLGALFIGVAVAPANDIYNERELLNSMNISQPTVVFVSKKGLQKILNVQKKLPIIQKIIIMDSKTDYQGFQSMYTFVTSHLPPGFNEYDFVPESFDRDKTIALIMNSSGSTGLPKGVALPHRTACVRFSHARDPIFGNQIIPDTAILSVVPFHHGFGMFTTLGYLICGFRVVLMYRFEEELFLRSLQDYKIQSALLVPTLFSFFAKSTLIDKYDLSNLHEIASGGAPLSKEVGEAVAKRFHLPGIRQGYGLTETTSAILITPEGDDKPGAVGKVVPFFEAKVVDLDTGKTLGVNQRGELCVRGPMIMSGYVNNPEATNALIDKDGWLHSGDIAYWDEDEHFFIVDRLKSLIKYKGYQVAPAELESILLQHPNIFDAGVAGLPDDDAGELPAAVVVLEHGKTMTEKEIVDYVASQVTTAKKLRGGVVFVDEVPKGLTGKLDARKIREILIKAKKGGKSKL

For `CC(C)Oc1cccc(NC(=O)c2ccccc2C(F)(F)F)c1`, the AC50 [1] was 71.1 µM (active) and the AC50 [2] was 34.2 µM (active).

With `CC(C)=CC1C(C(=O)OCc2coc(Cc3ccccc3)c2)C1(C)C` (stereo not given) the outcome [2] was “inactive” and the outcome [3] was “inactive”.

In the case of `Nc1c(Cl)c(Cl)nc(C(=O)O)c1Cl`, the outcome [2] is reported as “inactive”.

In the case of `COP(=S)(OC)SCn1nnc2ccccc2c1=O`, the outcome [1] is reported as “inactive”, the outcome [2] is reported as “inactive” and the AC50 [4] is reported as 49.6 µM (active). For the same compound, the outcome [3] was “inactive”.

For `CC(C)NC(=O)N1CC(=O)N(c2cc(Cl)cc(Cl)c2)C1=O`, the outcome [1] was “inactive”, the outcome [2] was “inactive” and the outcome [5] was “inactive”. For the same compound, the outcome [6] was “inactive”, the outcome [7] was “inactive” and the AC50 [8] was 100 µM (active). For the same compound, the AC50 [9] was 100 µM (active).

In the case of `CO/N=C(/C1=NOCCO1)c1ccccc1Oc1ncnc(Oc2ccccc2Cl)c1F`, the AC50 [10] is reported as 24 µM (active), the AC50 [11] is reported as 9.72 µM (active) and the AC50 [12] is reported as 18.2 µM (active). The AC50 [2] was 3.17 µM (active).

In the case of `O=C1C2CC=CCC2C(=O)N1SC(Cl)(Cl)Cl` (stereo not given), the outcome [10] is reported as “inactive”, the outcome [11] is reported as “inactive” and the outcome [1] is reported as “inactive”. The AC50 [2] was 43.5 µM (active).

For `COP(=O)(OC)O/C(C)=C/C(=O)N(C)C`, the outcome [2] was “inactive”.

For `C=C(C)CN(CC)c1c([N+](=O)[O-])cc(C(F)(F)F)cc1[N+](=O)[O-]`, the outcome [2] was “inactive”.

For `CCC(C)n1c(=O)[nH]c(C)c(Br)c1=O` (stereo not given), the outcome [10] was “inactive”, the outcome [11] was “inactive” and the outcome [1] was “inactive”. The outcome [2] was “inactive”.

With `CSC(=O)c1c(C(F)F)nc(C(F)(F)F)c(C(=O)SC)c1CC(C)C` the outcome [2] was “inactive”, the outcome [6] was “inactive” and the outcome [7] was “inactive”. The AC50 [8] was 32.3 µM (active) and the AC50 [9] was 0.955 µM (active).
